ChEMBL document CHEMBL3433997, “St. Jude Leishmania screening dataset” (2016)

target: Glucose transporter (Leishmania mexicana) (UniProt O61059); assay: ST_JUDE_LEISH: Cytotoxicity at 2uM final concentration against transgenic Leishmania Mexicana promastigotes LmGT2 that are glucose transport deficient and complemented with the L. Mexicana glucose transporter 2. Activity is measured by DNA content using SYBR green in vitro; assay type: functional

Row | Compound | inhibition
1 | CC(CO)(CO)NCc1cc2ccc3ccsc3c2c2ccccc12 | 48%
2 | COc1ccc2nc3cc(Cl)ccc3c(NCCCO)c2c1 | 2.01%
3 | Cc1cc(Cl)ccc1NC(=O)NCCCCCN1CCC(c2c[nH]c3ccccc23)CC1 | 10.4%
4 | N#Cc1ccc(Cn2ccc3c4c(N)nc(N)nc4ccc32)cc1 | 77.7%
5 | Nc1nc(N)c2c(Cl)c(N(Cc3ccccc3)Cc3ccccc3)ccc2n1 | 7.75%
6 | CCCNc1nc(NCc2c(C)cccc2C)nc(NC(C)(C)C)n1 | 1.74%
7 | OC1=C2C(=Nc3ccccc3SC2c2cccs2)c2ccccc21 (centres undefined) | 1.64%
8 | COc1cc(NC(=O)c2sc(-c3ccc(Cl)cc3)cc2NC(=O)CN2CC[C@@H](O)C2)ccc1OCCN1CCCC1 | 4.88%
9 | FC(F)(F)c1ccc2[nH]c(-c3cccc(-c4ccc(CNCCN5CCNCC5)cc4)c3)nc2c1 | 1.97%
10 | N[C@@H](Cc1cc(I)c(Oc2ccc(O)c(C(=O)O)c2)c(I)c1)C(=O)O | 3.61%
11 | O=C(COc1ccc(Cl)c(Cl)c1)NCCCCCN1CCCN(C(=O)Nc2cc(Cl)cc(Cl)c2)CC1 | 6.4%
12 | NC(=O)c1cccc(C(=O)Nc2cccc(-c3ccc(-c4nc5ccccc5[nH]4)s3)c2)c1 | 0.12%
13 | NCc1ccc(CNCc2ccc(-c3ccc(-c4nc5cc(C(F)(F)F)ccc5[nH]4)s3)cc2)cc1 | 0.6%
14 | Fc1c(CNCC2CCN(CC3CCCCC3)CC2)cccc1C(F)(F)F | 5%
15 | Oc1ccc(OCc2ccccn2)cc1 | 4.04%
16 | NC1=NC2(CCCCC2)N(Cc2ccc(Cl)c(Cl)c2)C(N)=N1 | -0.42%
17 | O=C(NCc1ccc(F)cc1)c1cc(Br)cc(N2CCN(c3ccncc3)CC2)c1 | 4.17%
18 | CCCN(CCC)C(=O)c1cc(-c2cccc(C)c2)nc2ccccc12 | -1.61%
19 | Cc1c(CCc2cccc(F)c2F)[nH]c2ccccc2c1=O | 0.83%
20 | CCOC(=O)N1CCN(CCCNc2c3ccccc3nc3ccccc23)CC1 | 1.91%

Row | Compound | inhibition
21 | COc1ccc2c(c1)Nc1ccc(Cl)cc1C2N (centres undefined) | 0.48%
22 | c1ccc(CN2CCN(CCCCNc3c4ccccc4nc4ccccc34)CC2)cc1 | 19.4%
23 | CC(=O)N1Cc2ccccc2C1=O | 2.11%
24 | O=C(Nc1ccc(OC2CCN(Cc3ccsc3)CC2)c(Cl)c1)c1ccc(F)cc1 | 2.62%
25 | C/C=C/COc1ccc2ccccc2c1CNCCCCCCCCNCc1c(OC/C=C/C)ccc2ccccc12 | 1.19%
26 | CCOC(=O)c1ccc(NC(=O)Nc2ccc(-c3cccc(-c4nc5cccc(C)c5[nH]4)c3)cc2)cc1 | -0.76%
27 | O=C(NCCCN1CCN(c2cccc(Cl)c2)CC1)c1ccc(-c2nc3cc(Cl)c(Cl)cc3[nH]2)cc1 | 13.7%
28 | COc1ccc(CNC2CCN(C)CC2)cc1-c1ccc(S(=O)(=O)NCc2ccccc2)c(F)c1 | -1.2%
29 | O=C(C=Cc1ccc(F)cc1)NC1CCC(CCN2CCc3ccc(-c4cnccn4)cc3CC2)CC1 (centres undefined) | 1.49%
30 | CN1CCC(N2CCN(Cc3ccc(-c4ccc(-c5nc6ccccc6[nH]5)s4)cc3)CC2)CC1 | 5.9%
31 | CNc1ccc(CNCc2ccc(-c3ccc(-c4nc5cc(F)ccc5[nH]4)cc3)cc2)cc1 | -0.33%
32 | Oc1ccccc1CN1CCCC(COC(c2ccc(F)cc2)c2ccc(F)cc2)C1 (centres undefined) | 0.55%
33 | Cc1[nH]c(C)c(-c2ccc(C#Cc3ccc(F)cc3F)cc2)c(=O)c1Br | 0.22%
34 | CCCc1cc2c3c(N)nc(N)nc3ccc2n1CC | 4.29%
35 | O=C(Nc1cccc(F)c1)N[C@H]1CCN(CCCCCNC(=O)C2CC2c2ccc(Cl)c(Cl)c2)C1 (some centres undefined) | 0.83%
36 | CCC1=C(CC2NCCc3cc(OC)c(OC)cc32)CC2c3cc(OC)c(OC)cc3CCN2C1 (centres undefined) | 89.6%
37 | CN1CCN(CCCN(Cc2ccc(-c3ccc(CNCc4ccc5c(c4)OCO5)cc3)cc2)C(=O)CCC2CCCC2)CC1 | 1.18%
38 | Cc1nc(N)nc(N)c1-c1ccc(Br)c([N+](=O)[O-])c1 | 2.4%
39 | COc1cc(Br)ccc1N1CCN(CCCCNC(=O)c2ccc(NC(=O)c3ccc(Cl)cc3)cc2)CC1 | 1.5%
